Results taken from PubChem BioAssay AID1851 (National Center for Advancing Translational Sciences (NCATS), 2009).
Several values for one entry are separate records, joined by “and”; a condition that tells them apart may be missing. Equal values may be shown once. Screen size: about 16,000 compounds; about 5,800 (36%) were called active. About 23% were inconclusive and are not listed. The call rests on the fitted dose curve; in most records, active means well fitted curve in the direction sought with a large enough effect; inconclusive means small, poorly fitted or top-dose-only effect, or effect the other way; inactive means no such curve, though single readings can be large or run the other way. The list shows a part of the results. Where a structure was tested more than once in an assay, its records may differ in their call.

Each compound was assayed against Cytochrome P450 2C19 (Homo sapiens) (UniProt P33261) (assay: Cytochrome panel assay with activity outcomes). Settings: recombinant CYP, pro-luciferin dealkylation, luminescence, p450-cyp2c19; series mostly up to 57.1 µM; activity, negative = inhibition: at the top concentration.
Chain of Cytochrome P450 2C19 (Homo sapiens) (P33261 whole entry, looked up): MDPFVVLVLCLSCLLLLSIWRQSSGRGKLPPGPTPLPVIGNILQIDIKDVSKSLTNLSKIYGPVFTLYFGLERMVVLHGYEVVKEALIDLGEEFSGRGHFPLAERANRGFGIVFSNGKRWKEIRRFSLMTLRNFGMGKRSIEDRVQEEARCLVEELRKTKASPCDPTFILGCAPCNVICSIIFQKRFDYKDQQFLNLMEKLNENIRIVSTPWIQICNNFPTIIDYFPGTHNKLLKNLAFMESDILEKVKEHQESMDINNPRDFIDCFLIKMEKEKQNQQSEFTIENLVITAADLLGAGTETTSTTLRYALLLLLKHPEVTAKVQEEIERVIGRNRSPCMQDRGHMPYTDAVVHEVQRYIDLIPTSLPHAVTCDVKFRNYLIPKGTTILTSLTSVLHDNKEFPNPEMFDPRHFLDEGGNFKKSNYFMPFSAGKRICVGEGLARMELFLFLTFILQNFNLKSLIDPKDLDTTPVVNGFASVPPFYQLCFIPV
On the % scale 0 is the no-effect control and ±100 the full control effect.

AC50, active:
O=C(Cc1ccccc1)NC(NCCc1ccccc1)C(Cl)(Cl)Cl (stereo not given) 0.794 µM
COC(=O)[C@@]1(Cc2ccc(F)cc2)[C@H]2c3cc(C(=O)N4CCCC4)n(CCc4ccc(OC)c(Br)c4)c3C[C@H]2CN1C(=O)c1ccccc1 5.01 µM
COc1ccccc1C(=O)N1CCN(c2ccccn2)CC1 7.08 µM
CC(=O)N[C@H](c1ccccc1)[C@@]1(C)C[C@@H]1[C@@H](C)C(=O)Nc1ccc2ccccc2c1 5.01 µM
COc1ccccc1CNc1ncncc1-c1ccccc1C(F)(F)F 1.58 µM
COc1ccc(CNc2ncnc3ccc(-c4ccc(N(C)C)cc4)cc23)c(OC)c1 3.98 µM
CN(C)c1ccc(-c2cncnc2NCc2cccnc2)cc1 0.0316 µM
CCN(CC)S(=O)(=O)c1ccc2c3c(cccc13)C(=O)S2 1 µM
CC(C)(C)c1ccc(NS(=O)(=O)c2ccc(N)cc2)cc1 0.398 µM
FC(F)(F)c1ccccc1-c1cncnc1Nc1ccccc1 7.94 µM
CC(C)NC(=O)CC(=O)N/N=C/c1ccc(Br)cc1 3.55 µM
COc1ccccc1-c1nc(N(C)Cc2ccco2)c2ccccc2n1 20 µM
COc1ccccc1-c1cc(-n2ccnc2)ncn1 2 µM
CCCCOC(=S)NC(=O)c1sc2ccccc2c1Cl 0.794 µM
O=C(CCCCCn1c(=O)[nH]c2ccsc2c1=O)NCc1ccc2c(c1)OCO2 10 µM
O=C(Cn1c(-c2cscn2)nc2ccccc21)Nc1cc(F)ccc1F 3.16 µM
COc1ccc(Cl)cc1NC(=O)C12CCC(C)(C(=O)O1)C2(C)C (stereo not given) 1.26 µM
CC(C(=O)NCc1ccc2c(c1)OCO2)N1c2cccc3cccc(c23)S1(=O)=O (stereo not given) 0.794 µM
BrC(c1cccc2ccccc12)c1cccc2ccccc12 1.26 µM
Cc1ccc(C(c2ccc(C)o2)c2cccc([N+](=O)[O-])c2O)o1 3.55 µM
COc1cccc(-c2ccc3ncnc(N4CCNCC4)c3c2)c1 3.16 µM
CC1CCCCN1c1nc(-c2ccncc2)nc2ccccc12 (stereo not given) 0.355 µM
COc1cc(CNC(=O)CCCC/C=C\C(C)C)ccc1O 7.94 µM
Cc1ccc(NC(=O)c2c(C(F)(F)F)nn(C)c2SCc2cccc(C(F)(F)F)c2)cc1C 0.562 µM
O=C(CCCNS(=O)(=O)c1cccc2nsnc12)NCCc1ccccc1 6.31 µM
Cc1ccc(-n2c(C)nc3c(cnn3-c3ccc(F)cc3)c2=O)cc1C 22.4 µM
O=C(COc1ccc2ccccc2c1Br)NNC(=O)Nc1ccccc1 3.55 µM
CCOc1ccc(N2C(=O)/C(=C/c3cc(OC)c(OC)c(OC)c3)N(CC(=O)OC)C2=S)cc1 3.55 µM
CCOc1cc(/C=C2\CCC/C(=C\c3cc(Cl)c(O)c(OCC)c3)C2=O)cc(Cl)c1O 15.8 µM
Cc1ccc(COc2coc(CO)cc2=O)cc1 14.1 µM
Cc1ccc(CNC(=O)CN2C(=O)COc3ccc(C)cc32)cc1 2.82 µM
O=C(/C=C\NCC(=O)c1ccccc1)c1ccc(F)cc1 2 µM
O=S(=O)(c1ccccc1)N1CCN(c2cc(-c3ccccc3)nc3ncnn23)CC1 11.2 µM
Cc1cc(C)c(S(=O)(=O)Nc2ccccc2C(F)(F)F)c(C)c1 0.1 µM
C=CCNC(=O)/C(=C\C=C\c1ccccc1)NC(=O)c1ccc(OCCCC)cc1 14.1 µM
NCCCCCCNS(=O)(=O)c1cccc2c(Cl)cccc12 200 nM and 10 nM
O=C(CSCc1cccc(Cl)c1)N/N=C/c1ccc(OCC(=O)N2CCCCC2)cc1 3.16 µM
COC(=O)c1cc(-c2ccccc2)sc1NC(=O)CN1C(=O)c2ccccc2C1=O 7.08 µM
Cc1[nH]nc(N2CCCCCC2)c1[N+](=O)[O-] 6.31 µM
CCCC1(C(=O)OC)C=C2C(=C(c3ccccc3)C(=O)C2C)CN1 (stereo not given) 7.94 µM
COC(=O)[C@@]1(Cc2ccccc2)[C@H]2c3cc(C(=O)N4CCCC4)n(Cc4ccccn4)c3C[C@H]2CN1C(=O)c1ccccc1 10 µM
COc1ccc(Br)cc1C(=O)Nc1ccc(Cc2ccncc2)cc1 0.794 µM
CCCCC#Cc1ccccc1CC(=O)Nc1ccccc1 0.794 µM
CNc1csc(C)c(C)c1=O 28.2 µM
COc1ccccc1NC(=O)COC(=O)c1ccc(S(=O)(=O)NCc2ccco2)cc1 5.01 µM

AC50, inactive:
C/C=C\C[C@@H](C)[C@@H](O)[C@H]1C(=O)N[C@@H](CC)C(=O)N(C)CC(=O)N(C)[C@@H](CC(C)C)C(=O)N[C@@H](C(C)C)C(=O)N(C)[C@@H](CC(C)C)C(=O)N[C@@H](C)C(=O)N[C@H](C)C(=O)N(C)[C@@H](CC(C)C)C(=O)N(C)[C@@H](CC(C)C)C(=O)N(C)[C@@H](C(C)C)C(=O)N1C

activity, negative = inhibition, inactive:
CCOc1ccc2c(ccc(/C=C\c3cc(C)c4cccnc4c3O)[n+]2C)c1 27.7% [at 11.4 µM]
COC(=O)[C@@]1(Cc2ccc(OC)cc2)[C@H]2c3cc(C(=O)N4CCCC4)n(CCn4cc([N+](=O)[O-])nc4C)c3C[C@H]2CN1C(=O)c1ccccc1 -20%
O=C(c1ccco1)N1CCC[C@@]2(CCN(C(c3ccccc3)c3ccccc3)C2)C1 -43.7%
NS(=O)(=O)c1ccc(N=C2C(=O)Nc3ccccc32)cc1 -2.67% [at 11.4 µM]
O=C(c1ccco1)N1CCC2(CCN(Cc3nccs3)CC2)CC1 -1.61%
Cn1ncc([N+](=O)[O-])c1C(=O)N1CCOCC1 -1.66%
COc1ccc2oc(=O)c(NC(=O)C3CCCCC3)cc2c1 -27.6%
CN(C)Cc1ccccc1-c1nccc(N(C)C)n1 3.03%
COc1ccccc1CN1CCCC2(CCN(S(C)(=O)=O)CC2)C1 4.75%
N#CC1(Nc2ccc(-c3ccc(NC4(C#N)CCCC4)cc3)cc2)CCCC1 4.93% [at 11.4 µM]
CCN1C(=O)[C@H]2[C@H]3[C@H](O)[C@H](O)C/C(=N/O[C@@H]4O[C@@H](COC(C)=O)[C@@H](OC(C)=O)[C@@H](OC(C)=O)[C@H]4OC(C)=O)[C@H]3CC[C@@H]2C1=O 16.6% [at 11.4 µM]
CC(C)=CCC/C(C)=C/CO/N=C1/C[C@@H](O)[C@@H](O)[C@@H]2[C@@H]3C(=O)N(C4CCCCC4)C(=O)[C@H]3CC[C@@H]12 -41.2% [at 11.4 µM]
CCOc1ccc(C2=[N+]([O-])C(C)(C)N(O)C2(C)C)cc1 2.26%
COc1ccc(C2C(C(=O)N3CCOCC3)CCC(=O)N2c2ccc(OC)cc2)cc1 (stereo not given) -8.37%
CN(C)/C(CN1CCN(C=O)CC1)=C1\N=C(c2ccccc2)OC1=O -17%
O=C(N[C@@H](c1ccccc1)[C@@H]1C[C@H]1C(=O)O)OCc1ccccc1 -33%
C[C@@H]1O[C@@H](n2cc(F)c(=O)[nH]c2=O)[C@H](O)[C@@H]1O -13.4%
C/C(CC(=O)NCc1ccco1)=N\NC(=O)Cc1ccccc1 -5.7%
Cn1cccc1C(=O)N1CCC2(CCN(Cc3nccs3)CC2)CC1 -0.0178%
NS(=O)(=O)c1ccc(NC(=O)Nc2cccc3ccccc23)cc1 2.76% [at 11.4 µM]
Nc1nccc(Nc2ccc(S(N)(=O)=O)cc2)n1 -11.8% [at 11.4 µM]
O=[N+]([O-])c1ccccc1N=Nc1c(O)[nH]c2ccc(S(=O)(=O)O)cc12 -23.2% [at 11.4 µM]
Nc1nc(N)nc(CCCc2nc(N)nc(N)n2)n1 103% [at 11.4 µM]
Cn1ccnc1C[C@@](C)(O)c1ccccc1 -6.82% [at 11.4 µM]
C[N+](C)(N)Cc1csc(-c2ccc(Cl)cc2)n1 8.52% [at 11.4 µM]
C/C(CCN1CCc2nc(-c3ccccc3)c(-c3ccccc3)cc2C1)=N\OC[C@@H](O)[C@@H]1O[C@@H]2OC(C)(C)O[C@@H]2[C@H]1O 3.78% [at 11.4 µM]
COCCn1c(=O)c(C)nc2cnc(N3CCNCC3)nc21 -13.7%
C/C(CCN1CCCCc2nc(C)c(C)cc21)=N\OC[C@@H](O)COCc1ccco1 11% [at 11.4 µM]
COc1ccccc1CNc1ncnc2ccc(-c3ccccc3CN(C)C)cc12 -41.1%
CC[C@H](C)[C@@H]1O[C@]2(CC[C@@H]1C)C[C@H]1C[C@H](CC=C(C)[C@@H](O[C@H]3C[C@H](OC)[C@H](O[C@H]4C[C@H](OC)[C@H](O)[C@H](C)O4)[C@H](C)O3)[C@@H](C)C=CC=C3CO[C@@H]4[C@@H](O)C(C)=C[C@H](C(=O)O1)[C@@]34O)O2 -24.9%
Cc1nnsc1SC(C)C(=O)O (stereo not given) -14.3%
O=C(O)[C@H]1CCCNC1 -20.1%
C[C@@H](C(=O)Nc1ccc2ccccc2c1)[C@@H]1C[C@@]1(C)[C@@H](NS(=O)(=O)c1ccc2ccccc2c1)c1ccccc1 15.5%
CC(=O)NCCc1c[nH]c2ccc(O)cc12 -18.6%
O=C(O)c1ccccc1NCn1c(=S)sc2ccccc21 -40.3% [at 11.4 µM]
N#C[C@H]1CN[C@H](N)N[C@@H]1N 14.3% [at 11.4 µM]
O=C(NCCCN1CCN(C2CCCCC2)CC1)Nc1ccccc1C(F)(F)F 33.2%
C=C1C=C(Br)C2(OCCCO2)[C@H]2OC12 (stereo not given in full) 18% [at 11.4 µM]
CN(C)CCCc1c2ccccc2nc2ccc(Cl)cc12 7.79% [at 11.4 µM]
CCOC(=O)c1cnc(N(C)C)nc1SC(=N)N 7.18% [at 11.4 µM]
O=C(O)c1cccc(OCCO)c1 13.7% [at 11.4 µM]
Cc1cc2c(nc1C)CCCN2CC(O)CN1CCCc2nc(C)c(C)cc21 6.93% [at 11.4 µM]
CC(C)(C)c1cc2c(O)c(c1)Cc1cc(C(C)(C)C)cc(c1O)Cc1cc(C(C)(C)C)cc(c1O)Cc1cc(C(C)(C)C)cc(c1O)Cc1cc(C(C)(C)C)cc(c1O)Cc1cc(C(C)(C)C)cc(c1O)Cc1cc(C(C)(C)C)cc(c1O)Cc1cc(C(C)(C)C)cc(c1O)C2 -8.28% [at 11.4 µM]
Nc1nc2ncc(CNc3ccc(C(=O)N[C@@H](CCC(=O)O)C(=O)O)cc3)nc2c(=O)[nH]1 9.66% [at 25.6 µM]
